Shn3 inh set2 – reduction of Shn3 3'UTR firefly luciferase signal, primary screen, Schnurri-3 inhibitor project, cell-based, Clone20 osteoblasts, set 2; Clone20 osteoblast Shn3 3'UTR firefly luciferase, 24 h; inhibition, % at 12.5 µM; hit rate 0.52% among 360,000;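 active = mean inhibition of at least 75% with every replicate also reaching 75%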;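 also: 0% = median of neutral control wells and 100% = pilot-screen positive control compound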
Mdm2 MdmX PPI – inhibitors of human Mdm2-MdmX association, primary screen, cell-based, luminescence, split luciferase, SaOS-2, uHTS. Protein Mdm4 (Homo sapiens) + E3 ubiquitin-protein ligase Mdm2 (Homo sapiens), …. inhibition, % at 8 µM. SaOS-2 split-luciferase Mdm2/MdmX complementation. AID 485346, 2010. hit rate 3% among 330,000;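 active = inhibition of at least 50% at 8 µM in the primary screen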
Target sequence (O15151 whole entry, looked up): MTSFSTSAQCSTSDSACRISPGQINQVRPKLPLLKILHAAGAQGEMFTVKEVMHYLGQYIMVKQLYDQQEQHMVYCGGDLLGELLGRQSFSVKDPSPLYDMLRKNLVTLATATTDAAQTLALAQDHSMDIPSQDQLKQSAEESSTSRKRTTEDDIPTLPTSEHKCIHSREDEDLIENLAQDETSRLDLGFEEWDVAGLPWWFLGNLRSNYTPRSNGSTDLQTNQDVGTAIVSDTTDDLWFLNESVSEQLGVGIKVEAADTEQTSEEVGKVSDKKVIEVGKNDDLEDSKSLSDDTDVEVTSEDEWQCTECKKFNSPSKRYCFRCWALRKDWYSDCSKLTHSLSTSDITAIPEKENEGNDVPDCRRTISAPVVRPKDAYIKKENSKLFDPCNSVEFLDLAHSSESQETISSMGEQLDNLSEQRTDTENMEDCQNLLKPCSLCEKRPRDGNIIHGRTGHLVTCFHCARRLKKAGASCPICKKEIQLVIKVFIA
Target sequence (Q00987 whole entry, looked up): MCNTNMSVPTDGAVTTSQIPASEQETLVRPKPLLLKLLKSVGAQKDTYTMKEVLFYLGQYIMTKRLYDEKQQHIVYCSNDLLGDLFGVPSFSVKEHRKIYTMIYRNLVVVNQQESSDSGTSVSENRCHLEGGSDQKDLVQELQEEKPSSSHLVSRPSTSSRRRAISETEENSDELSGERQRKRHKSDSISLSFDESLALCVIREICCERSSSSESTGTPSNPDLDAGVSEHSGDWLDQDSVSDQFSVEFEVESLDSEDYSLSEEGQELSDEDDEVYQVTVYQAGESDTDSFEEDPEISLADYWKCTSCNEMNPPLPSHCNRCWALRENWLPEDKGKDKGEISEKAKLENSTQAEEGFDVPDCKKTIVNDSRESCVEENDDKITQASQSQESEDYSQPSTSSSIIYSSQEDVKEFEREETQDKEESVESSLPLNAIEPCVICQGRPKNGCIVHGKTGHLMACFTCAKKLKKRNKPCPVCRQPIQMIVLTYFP
PAX8 reporter – inhibitors of PAX8-driven TPO luciferase reporter, primary screen, RMG-I cells, single concentration | SteadyGlo, 24 h | inhibition, % at 12.6 µM | hit rate 1.2% among 360,000 | AID 652154, 2013;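 active = mean replicate inhibition at least 60% with every replicate also reaching 60%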;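 also: luciferase light reporting Pax8 driven TPO promoter activity; plate controls were median of neutral control wells for no effect and mitoxantrone controls for full effect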
Beta apoptosis – inhibitors of cytokine-induced beta cell apoptosis, primary screen, luminescence; INS-1E cytokine-induced death, ATP luminescence, 48 h; percent of positive-control rescue, neutral wells zero; protection from apoptosis, % (test concentration not listed); hit rate 0.8% among 300,000; AID 435005, 2010;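 active = Every replicate reaches about 75%, or at least half do and their mean reaches it too, limit read from the data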;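 also: 0% = cytokine-treated negative control wells and 100% = positive control rescue; higher means more ATP so stronger rescue from cytokine killing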
Gli-Sufu antag – Gli-Sufu pathway antagonists, primary screen, luciferase luminescence, Sufu-KO-LIGHT cells, uHTS. Sufu-KO-LIGHT fibroblasts, Gli luciferase reporter luminescence. hit rate 0.74% among 340,000. AID 588413, 2011. inhibition, % at 5 µM;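 active = inhibition above about 55%, limit read from the data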;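 also: 0% = DMSO-treated cells and 100% = wells with medium but no cells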
CSC inhib – cancer stem cell viability inhibitors, primary screen, luminescence | cancer stem cell-like cells viability | inhibition, % at 7.5 µM | hit rate 1.1% among 300,000; in the data active = inhibition above about 75%; tested in HMLE shEcad cells
Mdm2 MdmX conf – Mdm2-MdmX complex disruptors, retested hits, confirmation, luminescence, single concentration; hit rate 55% among 10,000; shares compounds with Mdm2 MdmX PPI; AID 489028, 2010; inhibition, % at 8 µM; Mdm2-MdmX binding, luminescent assay; in the data active = inhibition above about 40%
Full FLuc ctr – full-length luciferase signal inhibition, confirmation, counter-screen for Mdm2/MdmX interaction inhibitor project, cell-based, single concentration, SaOS-2; shares compounds with Mdm2 MdmX PPI; SaOS-2 full-length luciferase counterscreen, luminescence; inhibition, % at 8 µM; hit rate 77% among 6,200; AID 504607, 2011;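 active = mean inhibition at 8 µM reaching about 37%, which flags the compound as non-specific, limit read from the data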;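 also: p53-null SaOS-2 cells with luciferase driven by a doxycycline-inducible promoter; compound on cells about two nights before reading with doxycycline added after day one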
Starred values were filed as active, the others as inactive; ? = inconclusive; nt = not tested or not shown. Most compounds without a hit are left out; they make up all but 4% or so of the library.

SMILES | Shn3 inh set2 | Mdm2 MdmX PPI | PAX8 reporter | Beta apoptosis | Gli-Sufu antag | CSC inhib | Mdm2 MdmX conf | Full FLuc ctr
COc1cccc(-n2nc(C#N)c(Cl)cc2=O)c1 | 96* | 100* | 98* | nt | 3 | nt | 100* | 51*
Cc1c(N=C2N=C(NC(=O)Nc3ccc(Cl)cc3)c3ccccc32)c(=O)n(-c2ccccc2)n1C | 3 | 58* | -2 | 7 | 23 | nt | 25 | nt
Cc1ccc(CNC(=O)Cc2ccc(-c3ccccc3)cc2)cc1 | 18 | 58* | nt | 4 | 45 | -13 | 61* | 73*
CC(C)c1c(C(=O)N/N=C/c2ccc(Cl)cc2Cl)nnn1-c1nonc1N | -9 | 16 | -11 | 9 | 0 | -3 | nt | nt
C[C@H]1CN([C@@H](C)CO)C(=O)c2cc(NC(=O)CCCN(C)C)ccc2O[C@H]1CN(C)S(=O)(=O)c1ccccc1 | nt | nt | -15 | nt | nt | nt | nt | nt
COc1ccc2c3c(n(C)c2c1)[C@@H](CO)N(Cc1ccccc1F)CC31CN(C(=O)C2CCCC2)C1 | nt | nt | -29 | nt | nt | nt | nt | nt
COC(=O)c1c(-c2ccsc2)sc2ccc(-c3cc(OC)c(OC)c(OC)c3)cc12 | 5 | 64* | 6 | 1 | 16 | 56 | 33 | nt
O=C(C[C@H]1C[C@H]2c3cc(NC(=O)Nc4ccccc4)ccc3O[C@H]2[C@@H](CO)O1)NCc1ccccc1 | nt | nt | -25 | nt | nt | nt | nt | nt
Cn1cc(C(=O)N/N=C/c2c(O)ccc3ccccc23)ccc1=O | 91* | 79* | 59 | 93* | 43 | 94* | 72* | 27
Cc1ccc(S(=O)(=O)Nc2ccc3c(c2)C(=O)N([C@H](C)CO)C[C@H](C)[C@@H](CN(C)S(=O)(=O)c2ccc(Cl)cc2)OCCCC[C@@H](C)O3)cc1 | nt | nt | 22 | nt | nt | nt | nt | nt
CCOc1ccc(C(=O)Nc2cccc(-c3nc4cccnc4o3)c2)cc1Cl | 1 | 56* | nt | -2 | 8 | 16 | 54* | 42*
Cc1ccc(Nc2nnc(SCC(=O)c3c(N)n(C4CC4)c(=O)[nH]c3=O)s2)cc1C | -30 | 71* | -51 | 2 | 0 | 14 | 4 | nt
CCC(=O)NC[C@@H]1[C@H](c2ccccc2)[C@H](CO)N1C(=O)C1CCC1 | nt | nt | -3 | nt | nt | nt | nt | nt
CCOc1cccc2sc(N(CCCN(C)C)C(=O)c3ccc(S(=O)(=O)N(CC)Cc4ccccc4)cc3)nc12 | 10 | 84* | -1 | 6 | 31 | 26 | 53* | 68*
COc1ccc2c(-c3ccc(S(N)(=O)=O)cc3)c(-c3ccc(S(C)(=O)=O)cc3)sc2c1 | 15 | 67* | 16 | nt | -2 | nt | 14 | nt
Cc1cccc(C)c1Nc1c(-c2ccccn2)nc2ccccn12 | 54 | 77* | 31 | 14 | 20 | 39 | 58* | 41*
CC(C)NC(=O)N(C)C[C@H]1OCCCC[C@H](C)Oc2ccc(NC(=O)C3CCCCC3)cc2C(=O)N([C@H](C)CO)C[C@@H]1C | nt | nt | 6 | nt | nt | nt | nt | nt
COc1ccc(C(CNC(=O)Cc2cc(OC)c(OC)c(OC)c2)N2CCCC2)cc1 (stereo not given) | -11 | -33 | nt | -3 | 5 | 12 | nt | nt
CCn1c(/C=C/c2ccccc2C)nc2ccccc2c1=O | -11 | -14 | -46 | 5 | -29 | 4 | nt | nt
COCC(=O)N[C@H]1C=C[C@@H](CC(=O)NCc2ccc(Cl)cc2)O[C@H]1CO | nt | nt | -1 | nt | nt | nt | nt | nt
CC1CCN(c2ccc3c(c2)S(=O)(=O)c2cccc(C(=O)NC[C@@H]4CCCO4)c2C3=O)CC1 | 2 | 16 | 13 | 20 | -9 | nt | nt | nt
CCn1c(SCC(=O)Nc2cc(C)on2)nc2sc3c(c2c1=O)CCCC3 | 46 | 76* | nt | 82* | -3 | -1 | 54* | 16
O=S(=O)(Nc1cccnc1)c1cccc(C(F)(F)F)c1 | 13 | 7 | nt | -2 | 2 | -4 | nt | nt
Cc1cccc(N2CCN(C(=S)Nc3ccc4nc(N5CCN(C)CC5)cc(C)c4c3)CC2C)c1 (stereo not given) | 0 | 88* | 39 | 10 | 11 | ? | 60* | 65*
C[C@H]1CCCCO[C@H](CN(C)CC2CC2)[C@@H](C)CN([C@@H](C)CO)C(=O)c2cc(NC(=O)c3ccncc3)ccc2O1 | nt | nt | -13 | nt | nt | nt | nt | nt
SMILES | Shn3 inh set2 | Mdm2 MdmX PPI | PAX8 reporter | Beta apoptosis | Gli-Sufu antag | CSC inhib | Mdm2 MdmX conf | Full FLuc ctr
O=C(O)CSc1ncnc2sc(-c3ccccc3)cc12 | -12 | 22 | 1 | -5 | 44 | -8 | nt | nt
O=C(CCN1CCN(C(c2ccccc2)c2ccccc2)CC1)N/N=C/c1ccc(O)cc1O | 27 | 60* | -11 | -9 | 22 | nt | 69* | 37*
COc1ccc(OCC(=O)NNC(=O)c2ccccn2)cc1 | 28 | 28 | nt | -1 | 4 | 9 | nt | nt
CCOC(=O)c1sc2nc(SC)nc(-c3ccc(Cl)cc3)c2c1N | 2 | 60* | -6 | 16 | -13 | -9 | 13 | nt
O=C(CCCN1C(=O)/C(=C/c2cccc(Br)c2)SC1=S)N1CCOCC1 | -36 | 61* | 1 | -4 | 0 | -2 | 21 | nt
C/C(=N\Nc1ccc2nncn2n1)c1ccccn1 | 90* | 81* | 63* | 80* | 74* | 98* | 84* | 48*
CO[C@H]1CC[C@@H]2CCN(C)C(=O)CCCN(C)C(=O)c3cccc(C#N)c3OC[C@@H]1O2 | nt | nt | -8 | nt | nt | nt | nt | nt
O=C(c1ccco1)N1CCN(c2ncnc3c2[nH]c2ccc(Br)cc23)CC1 | 27 | nt | nt | nt | -6 | nt | nt | nt
Cc1cccc(NC(=O)c2nc[nH]c2C(=O)N[C@@H](CCCCNC(=O)OC(C)(C)C)C(=O)OC(C)(C)C)c1 | 19 | 61* | 13 | 13 | 2 | nt | 24 | nt
CN1C(=O)c2cc(NC(=O)c3ccc(F)c(F)c3)ccc2OC[C@H]2O[C@@H](CC(=O)N[C@@H]3CCN(Cc4ccccc4)C3)CC[C@H]21 | nt | nt | 22 | nt | nt | nt | nt | nt
CCCOc1c(OC)cccc1C1CC(=O)Nc2cc3c(cc21)OCO3 (stereo not given) | 30 | 55* | nt | nt | 0 | 51 | 51* | 68*
Cc1ccccc1CS(=O)(=O)c1nnc([C@H](CC(C)C)NC(=O)OC(C)(C)C)o1 | ? | 75* | nt | -6 | -8 | nt | 79* | 1
COc1ccccc1NC(=S)NC1CCCCC1 | -3 | -20 | -17 | -4 | -5 | -15 | nt | nt
N=c1c2c(-c3ccccc3)c(-c3ccccc3)n(Cc3ccccc3)c2ncn1CCO | -3 | 73* | 21 | 8 | 9 | 8 | 65* | 40*

Bioassay records (PubChem)
